# Screening data as filed in PubChem.
# PAX8 reporter: inhibitors of PAX8-driven TPO luciferase reporter, primary screen, RMG-I cells, single concentration; 360,000 compounds, 1.2% hits; inhibition, % at 12.6 µM; SteadyGlo, 24 h; AID 652154, 2013;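 active = mean replicate inhibition at least 60% with every replicate also reaching 60%; inconclusive = only one of the two criteria is met; inactive = mean below 60% and not all replicates reaching 60%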;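 note: luciferase light reporting Pax8 driven TPO promoter activity; plate controls were median of neutral control wells for no effect and mitoxantrone controls for full effect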
# TWEAK-Fn14 inh: inhibitors of TWEAK-Fn14 signaling, primary screen, luciferase reporter cells, uHTS; TWEAK-stimulated Fn14 reporter cells, luciferase luminescence, 8 h; inhibition, % at 10 µM; 360,000 compounds, 2% hits; AID 1159606, 2016; in the data active = inhibition above about 50%
# LGR2 inh: inhibitors of bursicon-induced LGR2 CRE-luciferase signal, primary screen, cell-based, HEK293, CRE-luciferase reporter, bursicon stimulation | bursicon-stimulated, 4 h | inhibition, % at 9.99 µM | 380,000 compounds, 0.35% hits | AID 720647, 2013;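 active = drop in luminescence signal, shown as inhibition above about 50% in the replicate tests, limit read from the data, passing the limit was not always enough; inconclusive = probably only some replicates passing the limit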;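 note: agonist challenge used bursicon conditioned medium at about half maximal strength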
# EBV LMP1 NFkB: EBV LMP1-driven NF-kappaB luciferase reporter inhibitors, primary screen, cell-based, luminescence, single point; LMP1-induced NF-kappaB luciferase reporter cells; inhibition, % at 12.5 µM; 350,000 compounds, 0.69% hits; in the data active = inhibition above about 41%; inconclusive = no clear call, values can overlap the other calls;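 note: 0% = neutral control wells and 100% = reference inhibitor control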
# TROY signal inh: inhibitors of TROY-driven NF-kB signaling, primary screen, Q293 LMP1-TROYcd cells, NF-kB luciferase, uHTS; Q293 LMP1-TROYcd NF-kB luciferase reporter, 4 h; inhibition, % at 10 µM; 360,000 compounds, 0.98% hits; AID 1347056, 2019;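 active = compounds whose plate-normalised and pattern-corrected inhibition of the luciferase reporter signal at the single screening dose is 50% or more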
# EWS-Fli block: EWS/Fli-driven NR0B1 reporter inhibitors, primary screen, A673 cells, NR0B1 luciferase, luminescence, MLPCN library | 350,000 compounds, 0.67% hits | inhibition, % at 12.6 µM | viability-normalised;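 active = mean inhibition of at least 50% after viability correction, with every replicate also passing that limit; inconclusive = mean reaches 50% but only one of two replicates passes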;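 note: firefly luciferase signal divided by Alamar Blue viability fluorescence both relative to DMSO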
# An asterisk follows results filed as active; ? = inconclusive; nt = not tested or not shown. The list is not random: actives were taken first. Their share in the collection is about 3.2%.
SMILES,PAX8 reporter,TWEAK-Fn14 inh,LGR2 inh,EBV LMP1 NFkB,TROY signal inh,EWS-Fli block
COc1cc(C2Nc3ccccc3C(=O)N2c2ccc3c(c2)OCCO3)ccc1OCC(C)C (stereo not drawn),nt,67.2*,nt,25.6,23.7,nt
CN(c1cccc(Cl)c1)S(=O)(=O)c1cccc(C(=O)Nc2nc3ccccc3[nH]2)c1,71.1*,74.3*,?,30.1,34.9,18.6
Cc1ccc(O)c(N=CC2=C(O)c3ccccc3C2=O)c1,-92.2,-27.1,nt,-22.7,1.9,nt
CCn1cc(S(=O)(=O)Nc2ccc3c(c2)OCCO3)cn1,-27.2,88.0*,24.8,6.7,85.9*,40.4
COCCn1c(C)cc(C(=O)COC(=O)c2ccc(-n3nc(C)cc3C)cc2)c1C,-11.4,10.1,nt,6.8,25.4,nt
CS(=O)(=O)N1CC(=O)N2[C@H](CO)[C@H](c3ccc(C#CCC4CCCC4)cc3)[C@H]2C1,76.0*,nt,-19.0,nt,nt,-7.9
COc1ccc(N2CCN(C(=O)c3ccc4c(=O)n(CCc5ccc(OC)c(OC)c5)c(=O)[nH]c4c3)CC2)cc1,26.2,58.5*,3.3,-9.0,13.2,10.3
COc1ccc(C2=C(C=C(C#N)C#N)C(c3ccccc3C)c3ccccc3O2)cc1OC (stereo not drawn),64.8*,28.8,-15.6,2.4,-8.0,17.6
N#C[C@@H]1[C@H](c2ccccc2-c2ccc(F)cc2)[C@H](CO)N1C(=O)NC1CCCCC1,20.8,nt,-6.8,nt,nt,-2.5
O=C(Nc1cccc(S(=O)(=O)NC2=NCCC2)c1)c1cc(-c2ccco2)nc2ccccc12,19.8,-6.5,8.2,-0.2,13.4,18.7
CC(=O)NC(CCS(C)(=O)=O)C(=O)Nc1ccc(Cl)c(Cl)c1 (stereo not drawn),-3.2,7.2,5.5,55.0*,17.3,6.6
CC12CCC3C(CCC4N(CCO)CCC34C)C1CCC2O (stereo not drawn),-13.4,94.3*,7.1,7.9,-7.0,5.6
Cc1noc(C)c1S(=O)(=O)Nc1ccc2c(c1)C(=O)N([C@@H](C)CO)C[C@@H](C)[C@H](CN(C)Cc1ccc(C(F)(F)F)cc1)OCCCC[C@H](C)O2,64.2*,nt,-4.4,nt,nt,nt
c1ccc(C[n+]2ccc3ccccc3c2)cc1,8.1,14.1,-4.8,3.6,-9.1,13.2
COc1cccc(S(=O)(=O)Nc2ccc3c(c2)[C@@H]2C[C@H](CC(=O)NCc4ccc(Cl)cc4)O[C@@H](CO)[C@@H]2O3)c1,62.1*,nt,-2.3,nt,nt,22.9
CC(=O)N(C)C[C@@H]1Oc2ncc(-c3ccc(F)cc3)cc2C(=O)N([C@H](C)CO)C[C@H]1C,nt,nt,6.5,nt,nt,2.4
CC(=C/c1ccccc1)/C=N/n1c(-c2ccncc2)n[nH]c1=S,-40.7,77.5*,17.5,56.5*,52.0*,0.1
COc1cccc(C#Cc2ccc([C@@H]3[C@@H](C#N)N(C(=O)C4CCCC4)[C@@H]3CO)cc2)c1,nt,nt,-2.9,nt,nt,0.7
C[C@H]1CN([C@@H](C)CO)C(=O)CCCn2cc(nn2)CO[C@H]1CN(C)C(=O)Nc1ccc(C(F)(F)F)cc1,nt,nt,-1.1,nt,nt,-3.2
CCOc1ccc(OCC(=O)Nc2cccc(S(=O)(=O)NC3=NCCC3)c2)cc1,4.9,-11.1,17.9,0.8,-20.3,-7.2
COC(=O)c1ccc(CSc2ncnc3c2nnn3-c2ccc(F)cc2)o1,nt,-22.4,nt,-2.7,55.3*,nt
O=C(/C(=C/c1ccc(Cl)cc1)c1nc2ccccc2[nH]1)c1ccccc1,nt,79.4*,nt,85.5*,-52.3,nt
CCCC(=O)Nc1ccc2c(c1)C(=O)N(C)[C@@H]1CC[C@H](CC(=O)NCc3ccccc3Cl)O[C@@H]1CO2,12.4,nt,-6.2,nt,nt,-3.7
COCC(=O)N1CC2(CN(Cc3cccnc3)C2)c2c(n(C)c3cc(OC)ccc23)[C@@H]1CO,nt,nt,11.6,nt,nt,0.0
C[C@@H]1CN([C@H](C)CO)C(=O)c2cc(NC(=O)CCC(F)(F)F)ccc2O[C@@H](C)CCCCO[C@@H]1CN(C)Cc1ccc(C(F)(F)F)cc1,82.6*,nt,9.0,nt,nt,-2.8
C[C@H]1CN([C@@H](C)CO)C(=O)c2cc(C#CCC3CCCC3)cnc2O[C@H]1CN(C)C(=O)CN(C)C,10.6,nt,-1.3,nt,nt,-9.4
COC(C(=O)C(O)C(C)O)C1Cc2cc3cc(OC4CC(OC5CC(O)C(O)C(C)O5)C(O)C(C)O4)c(C)c(O)c3c(O)c2C(=O)C1OC1CC(OC2CC(OC3CC(O)C(OC)C(C)O3)C(O)C(C)O2)C(O)C(C)O1 (stereo not drawn),99.8*,85.4*,4.6,79.8*,7.6,14.2
O=C(N/N=C/c1sc(N2CCOCC2)nc1-c1ccccc1)c1ccccc1O,-0.8,25.1,-7.5,10.3,22.3,nt
Nc1ncc(Br)cc1S(=O)(=O)Nc1cc(C(F)(F)F)cc(C(F)(F)F)c1,34.4,46.7,?,8.3,55.5*,nt
